Drawing on PubChem BioAssay (NCI), this text covers growth for 39 compounds.

Molecules are shown by their SMILES. Compounds without any hit were thinned out: in the full panel of roughly 83,000, 20% have a hit.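 The endpoint reported here, percent growth, reads 100 for growth as untreated, 0 for no net growth and -100 for all cells dead.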 Active and inactive are the calls of the source. Rule for the calls: active = growth percent below 10; inactive = the rest.

The experiment relates to UO-31 renal. Description: NCI-60 one-dose screen, 48 h (100 = growth as untreated, 0 = no growth, -100 = all killed). Conditions: 10 µM unless noted.
As to `COc1ccccc1-c1nc2ccc3[nH]ncc3c2c2c1CCCC2`, the growth is 36.3% (inactive). With `O=c1ccc2nc(-c3ccccc3)nn(-c3ccccn3)c-2c1`, the growth was 20.5% (inactive). Next, `Nc1ncc(-c2ccc3ncnc(N4CCc5cc(F)c(Cl)cc54)c3c2)cc1C=O`: 0.272% (active); `C#Cc1ccc(NC(=O)Cc2ccc(/C=C/C(=O)c3nccn3C)cc2)cc1`: 58.7% (inactive); `CCCCN(CCC#N)C(N)=O`: 98.4% (inactive). To `COc1ccc(-c2cn(Cc3ccc4c(Br)cc(Br)c(O)c4n3)nn2)cc1` belongs -92.3% (active). To `CCc1ccc(Cc2cnc(NC(=O)c3cc(C)oc3C)s2)cc1` belongs 43.6% (inactive); to `COc1cc(/C=C/c2cc(/C=C/c3ccc(O)c(OC)c3)n(C(=O)Nc3ccc(C)cc3C)n2)ccc1O`, -38.7% (active).

Turning to `Clc1nc(N2CCC[N+]3(CC2)CC[N+]2(CCCNCC2)CC3)nc(N2CCC[N+]3(CC2)CC[N+]2(CCCNCC2)CC3)n1` (centres undefined), the growth is 97.9% (inactive). Next, `O=S(=O)(Nc1ccc(Br)cc1)c1ccc(-c2cnc(C3CC3)o2)cc1`: 42.3% (inactive). Next, `O=C1N/C(=N/N=C(c2ccccc2)c2ccccc2)S/C1=C\c1ccc(Br)cc1`: 73.1% (inactive). Next, `COc1cc(OCc2cccc(-c3ccc4c(c3)OCCO4)c2C)cc(OC)c1C=O`: 51% (inactive); `COC(=O)c1c(C)nc(C)c2c1C(=O)C(Br)=C(NCCCCO)C2=O`: 79.7% (inactive). For `COc1ccc(CNc2c3ccccc3nc3ccccc23)cc1OC`, the growth was 12.1% (inactive). As for `COc1cc(/C=C/C(=O)c2ccc(-n3cc(CN4CCN(c5cc6c(cc5F)c(=O)c(C(=O)O)cn6C5CC5)CC4)nn3)cc2)cc(OC)c1OC`, the growth was 65.4% (inactive). Next, `CCCCCC(C)(O)C(C(=O)O)c1ccccc1` (centres undefined): 94.5% (inactive); `C[C@@H]1N=C(c2ccc(Cl)cc2Cl)Nc2nc3ccccn3c2C1=O`: 52.4% (inactive); `O=C(Nc1ccccc1)Nc1ccccc1CNc1nc(Nc2ccc(OCCN3CCCC3)cc2)ncc1Cl`: 39.6% (inactive). Next, `COc1ccc(S(=O)(=O)N(C)c2oc(-c3ccc(Cl)cc3)nc2C#N)cc1`: 72.2% (inactive); `COc1cccc(C(=O)Nc2cccc(NC(=O)c3ccccn3)c2)c1`: 79.5% (inactive). To `CS(=O)(=O)c1ccc(/C(=N/NC(N)=S)c2ccc(F)cc2)cc1` belongs 71.1% (inactive). For the compound `CSc1nc(N)c2c(n1)NC(c1ccccc1)C1CCc3ccccc3C1=N2` (centres undefined), the growth was 43% (inactive).

With `COc1cccc(CNc2nnc(C)c(C)n2)c1O`, the growth was 91.6% (inactive).

Regarding `COc1ccc(NC(=O)CSc2oc(-c3ccccc3)nc2S(=O)(=O)c2ccc(Cl)cc2)c(OC)c1`, the growth was 61.6% (inactive). As to `O=C(c1ccc(F)cc1)C1CCN(CCn2c(=O)[nH]c3ccccc3c2=O)CC1`, the growth was 64.6% (inactive). To `CC(=O)OCC(=O)O[C@@H]1C[C@]2(C(C)C)O[C@@]1(C)[C@@H]1CC[C@@H](C)[C@H]1[C@@H]2OC(=O)/C=C/c1ccccc1` belongs -83.3% (active); to `O=C(Nc1ncc(Cc2ccccc2)s1)c1cc(-c2ccccc2)nc2ccccc12`, 78.7% (inactive); to `O=c1cc(-c2nccc3c2[nH]c2ccccc23)c2cc(Cl)ccc2o1`, 58.1% (inactive). Next, `O=C(CN1C(=O)NC2NC(=O)NC21)N/N=C/c1cccc([N+](=O)[O-])c1` (centres undefined): 88.4% (inactive); `CCCCCCCCCCCCCC[n+]1ccc2c(C)c3c(c(C)c2c1)c1cc(O)ccc1n3CC`: -1.41% (active).

As to `C=C(C)[C@@H]1CCC[C@]2(C(=O)OC)CC[C@]3(C)[C@@H](CC[C@@H]4[C@@]5(C)CCCNC(C)(C)[C@@H]5CC[C@]43C)[C@@H]12`, the growth was 57.7% (inactive). Take `COc1cc2c(cc1-c1c(C)noc1C)ncc1nc(C3CCOCC3)n(C3CCC(OC(F)F)CC3)c12` (centres undefined): the growth is 14.5% (inactive). Next, `O=C1CCC(C(=O)N/N=C/c2ccc([N+](=O)[O-])cc2)N1` (centres undefined): 83.4% (inactive). Next, `COc1cc(C(=O)/C=C/c2c(-c3cccs3)nc3sc(C)cn23)cc(OC)c1OC`: -7.93% (active). To `O=C(NS(=O)(=O)c1ccccc1)n1cc(-c2ccncc2)c(-c2cc(O)cc(Cl)c2)n1` belongs 91.9% (inactive).

Consider `COC(CCP(=O)(c1ccccc1)c1ccccc1)(C(=O)c1ccccc1)c1ccccc1` (centres undefined), for which the growth was 33.4% (inactive). For the compound `Cn1nc(-c2ccc(Cl)cc2)nc2c(=O)n(C)c(=O)nc1-2`, the growth is 12.3% (inactive). As to `CC1(C)CCC[C@]23C(=O)O[C@](O)(C(=O)C4=C[C@@](C)(/C=C/CCCc5ccc6ccc7cccc8ccc5c6c78)CC[C@@]42O)[C@@H]13`, the growth is -97.1% (active).

Consider `COc1ccc(C2=C/C(=C\c3ccccc3O)C(=O)N2Cc2ccccc2)cc1`, for which the growth was 68.4% (inactive).
